Assay outcomes as filed in PubChem BioAssay.
Rows were chosen to be rich in hits. Some 28% of all compounds tested hit in one or more screens of this group.
PLK1 PBD inh – Plk1 (human) PBD binding inhibition; Plk1 PBD phosphopeptide binding, fluorescence polarization; inhibition, %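 (tested at about 20 µM)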; 0.13% of 97,000 active; in the data active = inhibition above about 34%, passing the limit was not always enough
CYP2C9 inhib – blocks human cytochrome P450 2C9; 20% of 96,000 active; CYP2C9 Supersomes, luciferin-H conversion, luminescence; P11712; inhibition, % at 5 µM;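 active = blocking of liver enzyme CYP2C9 beyond about 50% at 5 µM, limit read from the data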
Target sequence (P11712 whole entry, looked up): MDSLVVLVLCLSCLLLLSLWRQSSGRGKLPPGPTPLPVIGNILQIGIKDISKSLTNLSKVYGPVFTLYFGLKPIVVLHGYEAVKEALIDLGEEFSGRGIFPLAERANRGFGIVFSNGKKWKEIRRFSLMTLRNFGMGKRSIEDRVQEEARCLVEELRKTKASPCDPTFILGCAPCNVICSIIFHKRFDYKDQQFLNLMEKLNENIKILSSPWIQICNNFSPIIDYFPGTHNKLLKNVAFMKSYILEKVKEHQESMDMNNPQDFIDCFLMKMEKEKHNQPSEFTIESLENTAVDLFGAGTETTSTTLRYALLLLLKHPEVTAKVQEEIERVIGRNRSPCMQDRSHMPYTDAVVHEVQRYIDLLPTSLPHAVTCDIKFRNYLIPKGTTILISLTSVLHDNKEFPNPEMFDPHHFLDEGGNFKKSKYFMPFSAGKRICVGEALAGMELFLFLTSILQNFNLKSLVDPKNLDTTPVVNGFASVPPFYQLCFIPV
CYP2C19 act – increases human CYP2C19 enzyme activity; recombinant CYP2C19, luciferin-H EGE luminescence; stronger effect = higher value; 0 = fully inhibited enzyme, 1 = untreated enzyme; 96,000 tested, under 10 active; P33261; activation factor at 5 µM;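 active = activation factor of at least 2 at 5 µM in the primary screen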;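 note: 0 = wells with 2.5 mM tranylcypromine and 1 = vehicle-only wells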
PLK1 inh – blocks human PLK1 kinase activity. recombinant PLK1 kinase, TR-FRET peptide phosphorylation. inhibition, % at 10 µM. AID 619. P53350. 0.53% of 97,000 active;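 active = inhibition of 50% or more in the single-concentration screen; inactive = inhibition below 50%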;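 note: 0% = DMSO max control and 100% = H-89 dihydrochloride min control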
CYP2C19 inh – blocks human cytochrome P450 2C19; P33261; CYP2C19 Supersomes, luciferin-H EGE luminescence, 30 min; inhibition, % at 5 µM; 21% of 96,000 active;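 active = CYP2C19 inhibition above a set limit at 5 µM in the primary screen, cut at about 50% in these data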;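 note: plate controls were negative control wells for no effect and 2.5 mM tranylcypromine positive control for full effect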
CYP2C9 activ – CYP2C9 (human) activation; P11712; recombinant CYP2C9, luciferin-H conversion, luminescence; stronger effect = higher value; factor 1 = untreated enzyme, 0 = blocked; activation factor at 5 µM; 1.4% of 96,000 active;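 active = activation factor of 2 or more for CYP2C9 at a 5 µM dose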;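 note: 0 = sulfaphenazole-blocked wells and 1 = vehicle-only wells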
* = called active by the depositor; . = no result given.

SMILES	PLK1 PBD inh	CYP2C9 inhib	CYP2C19 act	PLK1 inh	CYP2C19 inh	CYP2C9 activ
c1csc(-c2noc(COc3ccc4c(c3)CCCC4)n2)c1	34	12	0.9	-6	10	0.9
Clc1ccc(SCCn2ccnc2)cc1	.	60*	0.1	.	90*	0.4
COc1ccc2nc(Nc3ccc4c(c3)OCO4)sc2c1	16	21	0.3	2	65*	0.8
O=C(CSc1ncn[nH]1)Nc1c(F)cc(F)cc1Br	-13	-2	0.8	0	16	1
COc1ccc(S(=O)(=O)N(C)CC(=O)Nc2ccc3c(c2)OCO3)cc1OC	-22	15	0.8	-4	25	0.9
CCN(CC)C(=O)CCNS(=O)(=O)c1ccc(C)cc1	-4	-22	0.6	-14	37	1.2
Cc1cc(C(=O)Nc2ccc(S(=O)(=O)Nc3nccs3)cc2)c(C)o1	-4	26	1.1	-11	-12	0.7
O=C1CCC(=O)N1OCCOc1ccc2c(c1)CCC2	7	-26	1.1	-4	-5	1.3
CCCCCn1c(SCC#N)nc2cc(C(=O)NCC3CCCO3)ccc2c1=O (stereo not given)	-2	39	0.6	-28	37	0.6
COc1ccc(NC(=O)/C(Cl)=C(/Cl)S(=O)Cc2ccccc2)cn1 (stereo not given)	8	92*	0.5	-6	51*	0.1
O=C(CCCCCN1C(=O)c2ccccc2C1=O)Nc1nccs1	-4	56*	0.9	-2	6	0.4
CCN(CC)C(=O)C1CCCN(Cc2ccccc2F)C1 (stereo not given)	.	-1	0.9	.	14	1
CC(Nc1ccccc1)C(=O)Nc1ccc(F)cc1 (stereo not given)	-19	27	0.7	-11	35	0.7
Nc1c(C(=O)NCc2ccccc2)sc2nc(N3CCOCC3)c3c(c12)CCCC3	4	86*	0.8	-13	22	0.1
CCOC(=O)c1nn(-c2ccccc2)c(=O)cc1SC(C)C	-2	3	1	-14	2	1
C=C(C)c1cccc(C(C)(C)NC(=O)N2CCOCC2)c1	20	17	0.4	-13	56*	0.8
O=C(CN1CCN(Cc2ccc3c(c2)OCO3)CC1)Nc1ccc2c(c1)OCCO2	13	24	0.8	0	15	0.8
CCOC(=O)c1c(OCC)[nH]c2c1cc(O)c1ccccc12	-2	46	0.7	-5	30	0.5
COc1cccc(-c2nn3c(-c4cccc(C)c4)nnc3s2)c1	.	76*	0.1	.	89*	0.2
CC(=O)Nc1ccc(S(=O)(=O)/N=C2\SCCN2S(=O)(=O)c2ccc(NC(C)=O)cc2)cc1	20	.	.	-15	.	.
O=C(OCCCN1C(=O)c2ccccc2C1=O)c1ccco1	-8	62*	0.5	-11	54*	0.4
CCN1C(c2ccccc2)C(C)C(=O)C(C)C1c1ccccc1 (stereo not given)	20	88*	0.3	5	65*	0.1
Cc1c(NC(=O)CSc2nc3ccccc3n2C)c(=O)n(-c2ccccc2)n1C	-38	-106	1	-5	1	2.1*
CC1CCCCN1S(=O)(=O)c1ccc(NC(=O)c2ccco2)cc1 (stereo not given)	2	72*	0.4	-6	59*	0.3
CCOc1cc(CNn2nnnc2N)cc(Cl)c1OCC(=O)NC(C)(C)C	28	29	0.1	-6	91*	0.7
CSCCC(NC(=O)OC(C)(C)C)C(=O)NC(CC(C)C)C(N)=O (stereo not given)	-2	1	1	-3	5	1
O=C(NCc1ccc2c(c1)OCO2)C1CCCN(S(=O)(=O)c2cccc3cccnc23)C1 (stereo not given)	13	-16	0.7	-7	30	1.2
COc1ccc(C(C)NC(=O)c2ccoc2C)cc1OC (stereo not given)	-5	8	0.8	-10	20	0.9
Cc1ccc(Nc2nc(-c3ccc(S(=O)(=O)N4CCCC4)cc3)cs2)cc1C	-9	54*	1.1	-4	-12	0.5
